Data taken from paper PMC5540273 (PLoS ONE, 2017).

Test system: T1, CDC2L1
T1 construct: gene CDK11B
Settings: concentration: 1 μM, replicates: in singlicate; n = 1
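Further: KINOMEscan kinase panel screen.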

Compound | %Inh [%]
Cc1nccc(-c2c(-c3ccc(F)cc3)ncn2CCCN2CCOCC2)n1.Cl [SB-282975] | 100
O=C1NC(=O)C(c2ccc(Cl)cc2)=C1Nc1cccc(Cl)c1 [SB-317651] | 0
Cc1ccc(NC(=O)Nc2ccccc2)cc1-c1ccc(C(=O)Nc2ccncc2)cc1 [GSK1398471] | 0
O=C(Nc1n[nH]c2nc(-c3cccs3)c(Br)cc12)C1CCCC1 [SB-743341] | 1
COC(=O)C(NC(=O)NC1CCN(c2ccnc(Nc3ccc(F)cc3)n2)C1)c1ccccc1 (centres unmarked) [GSK1379712] | 0
CC(=O)c1cccc(NC(=O)NC2CCN(c3ccnc(Nc4ccc(F)cc4)n3)C2)c1 (centres unmarked) [GSK1379710] | 0
CCc1ccc(-c2ccc3c(c2)-c2n[nH]cc2S(=O)(=O)N3C)cc1 | 0
O=C(Nc1n[nH]c2nc(-c3cccs3)c(Br)cc12)C1CC1 [SB-735297] | 1
COC(=O)C(Cc1ccccc1)NC(=O)NC1CCN(c2ccnc(Nc3ccc(F)cc3)n2)C1 (centres unmarked) [GSK1379714] | 0
CC(C)c1ccc(O)cc1Nc1ccnc2ccc(C(F)(F)F)cc12 [GW482059] | 0
Cc1ccc(NC(=O)c2ccc(Cl)cc2)cc1-c1ccc(C(=O)Nc2ccncc2)cc1 [GSK1398467] | 0
CC(C)c1cc(-c2ccc3c(N)n[nH]c3c2)nc(N)n1 [GSK2250882] | 0
Cn1cnc2c(N)ncnc21 [SKF-97623] | 0
COc1ccc(Nc2nccc(N3CCC(NC(=O)C(C)c4ccc(Cl)cc4)C3)n2)cc1 (centres unmarked) [GSK1379735] | 6
